Columns and labels:
ETS1 [1] = biological target: T1, ETS1 (UniProt P14921); assay: ETS1 binding intensity (PBM fluorescence), ETS1 alone (arbitrary fluorescence units); higher = stronger binding; settings: ETS1 concentration 1 nM; RUNX1 concentration 0 nM
T1 sequence: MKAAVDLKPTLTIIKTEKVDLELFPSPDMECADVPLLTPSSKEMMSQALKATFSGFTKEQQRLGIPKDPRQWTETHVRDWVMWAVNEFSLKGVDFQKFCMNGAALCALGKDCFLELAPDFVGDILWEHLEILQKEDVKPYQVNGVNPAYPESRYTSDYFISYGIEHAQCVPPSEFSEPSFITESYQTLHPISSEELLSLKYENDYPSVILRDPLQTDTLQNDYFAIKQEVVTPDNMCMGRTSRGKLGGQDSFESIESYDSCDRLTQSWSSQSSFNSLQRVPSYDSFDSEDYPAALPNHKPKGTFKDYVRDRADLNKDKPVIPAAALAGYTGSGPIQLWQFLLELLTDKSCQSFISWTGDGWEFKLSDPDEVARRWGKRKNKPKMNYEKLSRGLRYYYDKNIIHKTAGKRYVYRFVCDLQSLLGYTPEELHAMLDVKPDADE

RUNX1 [2] = biological target: RUNX1 (UniProt Q01196); assay: RUNX1 binding intensity (PBM fluorescence), RUNX1 alone (arbitrary fluorescence units); higher = stronger binding; settings: RUNX1 concentration 2 nM; ETS1 concentration 0 nM
Sequence of RUNX1 (Q01196 whole entry): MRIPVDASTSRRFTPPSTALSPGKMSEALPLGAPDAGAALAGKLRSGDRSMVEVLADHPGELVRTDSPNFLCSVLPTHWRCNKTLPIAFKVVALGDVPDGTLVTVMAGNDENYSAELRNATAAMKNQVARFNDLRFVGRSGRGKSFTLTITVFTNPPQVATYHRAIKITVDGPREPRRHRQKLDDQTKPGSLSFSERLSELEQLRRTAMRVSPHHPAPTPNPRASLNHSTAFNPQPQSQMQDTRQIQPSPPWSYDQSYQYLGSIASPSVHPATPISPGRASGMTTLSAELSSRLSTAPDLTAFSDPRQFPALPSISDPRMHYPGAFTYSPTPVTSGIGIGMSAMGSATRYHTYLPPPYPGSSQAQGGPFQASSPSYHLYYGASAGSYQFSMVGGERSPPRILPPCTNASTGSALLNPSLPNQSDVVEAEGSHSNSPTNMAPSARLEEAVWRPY
Experimental: (§1)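 Cooperative gcPBM on 36-bp genomic probes with neighbouring ETS1 and RUNX1 sites. Recombinant human RUNX1 (2 nM) was incubated alone or with ETS1 (25 nM) and detected with anti-RUNX1 antibody plus Alexa488 secondary. Values are medians over 4 replicate spots; the RUNX1+ETS1 data were normalised to the RUNX1-only data. The probes sit in constant array flanks that are not printed.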

ETS1 [3] = biological target: T1, ETS1; assay: ETS1 binding intensity (PBM fluorescence) in presence of RUNX1, normalised to ETS1-only experiment (arbitrary fluorescence units); higher = stronger binding; settings: ETS1 concentration 1 nM; RUNX1 concentration 25 nM
RUNX1 [4] = biological target: RUNX1 (UniProt Q01196); assay: RUNX1 binding intensity (PBM fluorescence) in presence of ETS1, normalised to RUNX1-only experiment (arbitrary fluorescence units); higher = stronger binding; settings: RUNX1 concentration 2 nM; ETS1 concentration 25 nM
Experimental: as §1
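Throughout, for RUNX1 binding intensity (PBM fluorescence) in presence of ETS1, normalised to RUNX1-only experiment: Full-length recombinant human ETS1 or RUNX1 bound to double-stranded 36-bp genomic probes on microarrays, detected by protein-specific primary antibody and Alexa488 secondary, spot fluorescence as median of four replicate spots.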
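Throughout, for RUNX1 binding intensity (PBM fluorescence), RUNX1 alone: Full-length recombinant human RUNX1 bound to double-stranded 36-bp genomic probes on a high-density microarray, scored as Alexa488 fluorescence per spot via anti-RUNX1 antibody, median of four replicate spots.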

Row | Sequence | ETS1 binding intensity (ETS1 [1]) | RUNX1 binding intensity (RUNX1 [2]) | ETS1 binding intensity (ETS1 [3]) | RUNX1 binding intensity (RUNX1 [4])
1 | CCGCCGACACACTTCCGGCGGCCACCACAGGGTATT | 3140 | 795 | 3660 | 1910
2 | GTCTTCCTTCCTGAGAATCTTAACCACCAGCTTGCC | 434 | 1350 | 483 | 2050
3 | AGGCCCACCTGCTGCGGATGTGGTCTCTGTGTGTGC | 2340 | 774 | 6240 | 1340
4 | CAGCAGCACCTGCATCCGCTGCGGGAGTCCGAGCCG | 515 | 778 | 491 | 1030
5 | ACCTGCACTTCCTCCTCCCTAGACCGCACCCTTCTC | 491 | 2840 | 600 | 4300
6 | TGGGGCTCTTCCTGCTTATGTGACCACAGCACCTTG | 402 | 936 | 679 | 1760
7 | CTGCTGCTTTTAGGATGTGGTTTTATTATTGTCGGG | 670 | 1020 | 4960 | 1340
8 | CTCCCCCTTTTTTTCCTGTGGTTTCATTGCATGTTG | 454 | 6430 | 566 | 4190
9 | TCCTCCATGCAGGAAAACCTCTGTGGTCTGGGAGCT | 438 | 867 | 1230 | 862
10 | GAGCCTGTTGCTTCCGGTTCAGAGCCCACATGCTGG | 3070 | 736 | 3370 | 1940
11 | CCGCTGAGAACAGGATGTGGGTGTCAGGAGGTGAAG | 4850 | 765 | 7410 | 1530
12 | ATGCCTGTAGGAGGATGTGGTTTCTACACAACTCTG | 981 | 926 | 5640 | 1400
13 | GTTTTCAAGGCAGGAAGTGGCTGTGGTGGCACGGAG | 13700 | 789 | 21300 | 1570
14 | AAATCCACTCAGAGGAAACCACAGGCCTGGCCCAGC | 365 | 1300 | 622 | 1690
15 | ACACAGGAAGCAAAAGTTAAGCTATAAAACCCGCAA | 571 | 969 | 765 | 1240
16 | CTGGTTTCATTTCCGGGTGCGGCTTCTGTCATAAAG | 1900 | 924 | 2350 | 2460
17 | AACAACTGACCGGACAGAACACAGCCACAAAACACG | 606 | 936 | 544 | 928
18 | CAGAAAGAGGAAATGATGCGAGTCCACACCGCAGGC | 788 | 703 | 2610 | 1170
19 | CTGGTTTCCAACATCCTGTGGGCGGCCTGGTTTCAG | 1260 | 785 | 1270 | 2210
20 | GGGCCCTTCCTGTGGCGCCTGCCGAGCTGTGGTTGG | 388 | 716 | 496 | 1380

Row | Sequence | ETS1 binding intensity (ETS1 [1]) | RUNX1 binding intensity (RUNX1 [2]) | ETS1 binding intensity (ETS1 [3]) | RUNX1 binding intensity (RUNX1 [4])
21 | TTCTTCACTTCCTTCTCTCCGTGGTTTCGCCATTAG | 513 | 2260 | 436 | 3130
22 | ACAGATACAGCCTCAGGAAGTGGTTTTGTATCTCTG | 3200 | 682 | 6160 | 1070
23 | AGCTGAGAGCCTGCCGGAAGCCACAGCTTCTTCTCG | 4180 | 801 | 5670 | 1200
24 | AACAGTACTTCCGGGGCAAGTGAGCGCCCACAAGGC | 934 | 806 | 1300 | 1970
25 | TCCAGCCCCACCGGAAGTGGATGTGGTTAATCTAGT | 28800 | 955 | 56400 | 6380
26 | GCGGAGGCGGAAGTCGTGCTGCTGCTGACCACGGCT | 2560 | 741 | 3170 | 1370
27 | ACCACCCACTTCCCGCGCAGTTCCAAACCGCGACCA | 302 | 1590 | 795 | 5270
28 | GGTCTCTGCTTCCGGTCCTTGTGGTAGCACCTCTGT | 4510 | 936 | 5180 | 2710
29 | CACCTGCAGTGAAGAGGATGTGGGCAAAGATTATGC | 1350 | 746 | 2180 | 1100
30 | TGCTTAGCAGGAAGTTAGTCTGCCTGTGGTAGCTCC | 2770 | 734 | 3470 | 1020
31 | ACCCCAGGTACCGGAAGACCACAATTCCCAGGAGTC | 2220 | 1020 | 3710 | 1880
32 | ACACTGAGCTGAACGGAAATGTGGTTCTCACCTCAT | 2670 | 774 | 3100 | 1140
33 | CATCCAGGACGGAAACAGCATCCCCACCGCGGGAGC | 775 | 855 | 852 | 1080
34 | AGTGTCCGCCGCTTCCTGGTTGCGGGTCAGCGCCCA | 629 | 824 | 704 | 2690
35 | CGACTTCCGTCCCTGGGTGGGATCGAACCACCAACC | 532 | 1100 | 540 | 2780
36 | AGGCCGTGCAGGAAATGAGACCCACAGCCACGTCAC | 1800 | 789 | 2180 | 977
37 | GAGGCCCAGGATGTGGCTGGAGGCCTGTGGTGGGAC | 630 | 700 | 1130 | 864
38 | TGTGCTGACTACAGGATGCTGTGGTTAGTCAGGTTG | 1690 | 809 | 13800 | 1720
39 | GCTAAGGTGAAAGGAAGTGGGTTTTGTCTTTTTTTT | 2500 | 854 | 4150 | 1340
